For seven compounds, growth results are on record in PubChem BioAssay (NCI).

The structures appear in SMILES notation. Several values for one entry are separate records, joined by “and”; a condition that tells them apart may be missing. Identical values can stand only once. This is part of a sample that, as a whole, favours compounds with a hit. Of some 83,000 tested, about 20% had one in any assay.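 Compound tested at a single concentration for 48 hours in 96-well plates; a percent growth value below 10 was scored as active.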 Activity calls are given as the source filed them.

Among the test systems are NCI-H23 lung; NCI-H226 lung; NCI-H322M lung; HOP-62 NSCLC; NCI-H460 lung; HOP-92 NSCLC; NCI-H522 lung; A549/ATCC NSCLC; 786-0 renal; COLO 205 colon; DU-145 prostate; K-562 leukemia; MALME-3M melanoma; MDA-MB-231 breast; RXF 393 renal; SF-268 CNS; SF-295 CNS; SF-539 CNS; UACC-257 melanoma; M14 melanoma.
Experiment in all cases: NCI-60 one-dose screen, 48 h (100 = growth as untreated, 0 = no growth, -100 = all killed)
Conditions in all cases: 10 µM unless noted

With `[N-]=[N+]=CC(=O)CCC(=O)C=[N+]=[N-]`, the growth was 105% (inactive) in the assay on NCI-H23 lung; 100% (inactive) in the assay on NCI-H226 lung; 95.8% (inactive) in the assay on NCI-H322M lung; 92.6% (inactive) with HOP-62 NSCLC; 112% (inactive) in the assay with NCI-H460 lung; 90.6% (inactive) in the assay with HOP-92 NSCLC. Besides, the growth in the assay with NCI-H522 lung was 110% (inactive); in the assay with A549/ATCC NSCLC, 113% (inactive); in the assay on 786-0 renal, 99.3% (inactive); in the assay on COLO 205 colon it was 117% (inactive); in the assay on DU-145 prostate, 127% (inactive); in the assay with K-562 leukemia, 83.9% (inactive). Also, the growth in the assay with MALME-3M melanoma is 96.3% (inactive); in the assay with MDA-MB-231 breast, 103% (inactive); in the assay with RXF 393 renal it was 124% (inactive); in the assay on SF-268 CNS, 121% (inactive); in the assay on SF-295 CNS, 106% (inactive); with SF-539 CNS it was 88.3% (inactive). Further, the results for the growth with UACC-257 melanoma and in the assay with M14 melanoma were 137% (inactive) and 102% (inactive), respectively.
Regarding `CN(C)C(=S)SSC(=S)N(C)C`, the growth in the assay with NCI-H23 lung was 98.9% (inactive) and 138% (inactive); in the assay with NCI-H226 lung it was 99.3% (inactive) and 110% (inactive); with NCI-H322M lung, 75.3% (inactive) and 94.9% (inactive); with HOP-62 NSCLC it was 111% (inactive) and 112% (inactive); with NCI-H460 lung it was -20.9% (active) and 92.9% (inactive); in the assay with HOP-92 NSCLC it was 102% (inactive). The growth in the assay with NCI-H522 lung is 25.3% (inactive) and 24.4% (inactive); in the assay on A549/ATCC NSCLC, 80% (inactive) and 71.6% (inactive); in the assay on 786-0 renal, 107% (inactive) and 101% (inactive); in the assay on COLO 205 colon it was 63.1% (inactive) and 70.6% (inactive); with DU-145 prostate, 105% (inactive) and 125% (inactive); in the assay with K-562 leukemia, 105% (inactive). Further, the growth in the assay on MALME-3M melanoma was 65.5% (inactive) and 90.9% (inactive); with MDA-MB-231 breast it was 112% (inactive) and 98.5% (inactive); with RXF 393 renal it was 104% (inactive) and 128% (inactive); with SF-268 CNS, 102% (inactive) and 113% (inactive); in the assay on SF-295 CNS it was 75% (inactive) and 96.9% (inactive); in the assay with SF-539 CNS, 100% (inactive) and 112% (inactive). The growth with UACC-257 melanoma is 77.7% (inactive) and 103% (inactive); with M14 melanoma it was 93% (inactive) and 100% (inactive).
In the case of `CNC(=O)Oc1ccc(Cl)cc1SSc1cc(Cl)ccc1OC(=O)NC`, the growth with NCI-H23 lung is 65.4% (inactive); in the assay with NCI-H226 lung, 102% (inactive); with NCI-H322M lung, 103% (inactive); with HOP-62 NSCLC it was 95.2% (inactive); with NCI-H460 lung, 60.1% (inactive); in the assay on HOP-92 NSCLC, 42.7% (inactive). Moreover, the growth in the assay with NCI-H522 lung was 51.2% (inactive); in the assay on A549/ATCC NSCLC it was 103% (inactive); with 786-0 renal, 110% (inactive); with COLO 205 colon, 110% (inactive); in the assay with DU-145 prostate it was 96.7% (inactive); with K-562 leukemia, 63.1% (inactive). Besides, the growth is 78.2% (inactive) with MALME-3M melanoma; 78.3% (inactive) in the assay on MDA-MB-231 breast; 107% (inactive) in the assay with RXF 393 renal; 65.8% (inactive) in the assay with SF-268 CNS; 75.7% (inactive) with SF-295 CNS; 98.2% (inactive) with SF-539 CNS. The growth was 79% (inactive) with UACC-257 melanoma and 112% (inactive) in the assay with M14 melanoma.
For `C[C@H](O)CCC(=O)c1ccoc1`, the growth in the assay with NCI-H23 lung is 99.7% (inactive); in the assay on NCI-H226 lung, 99.2% (inactive); in the assay on NCI-H322M lung it was 106% (inactive); in the assay on HOP-62 NSCLC it was 108% (inactive); in the assay with NCI-H460 lung, 105% (inactive); with HOP-92 NSCLC, 111% (inactive). In addition, the growth with NCI-H522 lung is 99.5% (inactive); in the assay with A549/ATCC NSCLC, 97% (inactive); in the assay on 786-0 renal, 106% (inactive); in the assay on COLO 205 colon, 116% (inactive); in the assay on DU-145 prostate, 100% (inactive); with K-562 leukemia it was 96.5% (inactive). For the same compound, the growth with MALME-3M melanoma was 106% (inactive); in the assay with MDA-MB-231 breast, 108% (inactive); in the assay with RXF 393 renal, 99.4% (inactive); with SF-268 CNS it was 98.9% (inactive); in the assay on SF-295 CNS, 107% (inactive); with SF-539 CNS it was 102% (inactive). For the same compound, the growth was 99.5% (inactive) with UACC-257 melanoma and 108% (inactive) with M14 melanoma.
On to `CC1=C([Te]c2ccccc2)C(=O)c2ccccc2C1=O`, for which the growth in the assay on NCI-H23 lung was -33.9% (active); in the assay on NCI-H226 lung it was -52.1% (active); with NCI-H322M lung it was -22.8% (active); in the assay on HOP-62 NSCLC, -49.5% (active); with NCI-H460 lung, -57.7% (active); with HOP-92 NSCLC, -53.8% (active). The growth was -15.3% (active) with NCI-H522 lung; -66.1% (active) in the assay with A549/ATCC NSCLC; -46.2% (active) with 786-0 renal; -83.6% (active) with COLO 205 colon; -53.4% (active) with DU-145 prostate; 14.7% (inactive) in the assay with K-562 leukemia. Further, the growth with MALME-3M melanoma is -49.5% (active); in the assay on MDA-MB-231 breast, -24.6% (active); in the assay with RXF 393 renal it was -35.5% (active); with SF-268 CNS, -18.1% (active); with SF-295 CNS it was -34.5% (active); in the assay with SF-539 CNS, -71.4% (active). For the same compound, the growth in the assay on UACC-257 melanoma was -26.2% (active); in the assay with M14 melanoma it was -22.1% (active).
Consider `CC[C@H](C)[C@H](NC(=O)CN(C)C)C(=O)N(C)[C@H](C[C@@H](OC(C)=O)c1nc(C(=O)NC23CC(C(=O)OC)(C2)C3)cs1)C(C)C`, for which the growth is 33.3% (inactive) in the assay with NCI-H23 lung; 35.2% (inactive) in the assay with NCI-H226 lung; 39.2% (inactive) in the assay on NCI-H322M lung; 20.1% (inactive) with HOP-62 NSCLC; 7.29% (active) in the assay with NCI-H460 lung; 57.2% (inactive) in the assay on HOP-92 NSCLC. Besides, the growth in the assay with NCI-H522 lung is 12% (inactive); in the assay with A549/ATCC NSCLC, 19.3% (inactive); in the assay on 786-0 renal, 26.4% (inactive); with COLO 205 colon it was -35.8% (active); with DU-145 prostate, 9.21% (active); with K-562 leukemia it was 9.47% (active). In addition, the growth with MALME-3M melanoma was 50.9% (inactive); with MDA-MB-231 breast, 1.51% (active); with RXF 393 renal, 8.43% (active); in the assay with SF-268 CNS it was 21.8% (inactive); with SF-295 CNS it was 13.8% (inactive); with SF-539 CNS, -8.6% (active). The growth with UACC-257 melanoma is 46.8% (inactive); with M14 melanoma, -8.54% (active).
Turning to `C[C@]12CCC(=O)C[C@@H]1CC[C@@H]1[C@@H]2CC[C@]2(C)[C@@H](OC(=O)N(CCCl)N=O)CC[C@@H]12`, the growth in the assay with NCI-H23 lung is 29.5% (inactive); in the assay with NCI-H226 lung, 45.8% (inactive); with NCI-H322M lung, 49.3% (inactive); in the assay with HOP-62 NSCLC, 23.9% (inactive); with NCI-H460 lung, -64% (active); with HOP-92 NSCLC, -8.11% (active). Also, the growth in the assay with NCI-H522 lung was 22.3% (inactive); with A549/ATCC NSCLC, 28.2% (inactive); in the assay on 786-0 renal, 14.2% (inactive); with COLO 205 colon it was 31.8% (inactive); with DU-145 prostate it was -53.4% (active); in the assay on K-562 leukemia, 10.7% (inactive). In addition, the growth in the assay on MALME-3M melanoma is 57.2% (inactive); in the assay on MDA-MB-231 breast it was 69.6% (inactive); with RXF 393 renal, 32.7% (inactive); with SF-268 CNS it was 12.7% (inactive); with SF-295 CNS, -29.6% (active); with SF-539 CNS it was -28.5% (active). Besides, the values for the growth in the assay with UACC-257 melanoma and in the assay on M14 melanoma were 57.5% (inactive) and 17.7% (inactive), respectively.
